Experimental findings from PubChem BioAssay are described below.

Calls of active or inactive are those of the source.

Experiment [1] has as its system Human papillomavirus type 1a protein E7 (residues 44-93). Put plainly: small molecules binding HPV E7 44-93 – biochemical, small-molecule microarray, residues 44-93, 635 nm fluorescence, primary screen (AID 1108).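 Further: E7 fragment applied at 1 µg/mL in TBST for 1 h at 4 C; score combines spot fluorescence with its signal to noise ratio.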 The conditions noted are these: fluorescence 635 nm, higher = more signal.
Experiment [2] is described as follows: hepatitis C replication reporter changes, two-sided – Huh7 cells, luciferase reporter, HCV replication inhibitor project, primary screen (AID 1109).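 Further: huh7 hepatoma cells harbouring a luciferase neomycin HCV replicon reporter; luciferase luminescence as measure of HCV replicon replication; test concentration not given here.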 The settings on record: Huh7 HCV replicon luciferase reporter, 48 h; higher = more signal.
The target of experiment [3] is Left-right determination factor 2 (Homo sapiens) (UniProt O00292). Put plainly: small molecules binding LEFTY2 protein – biochemical, small-molecule microarray, 635 nm fluorescence scan, primary screen (AID 1110). The settings on record: higher = more signal.
Chain of Left-right determination factor 2 (Homo sapiens) (O00292 whole entry, looked up): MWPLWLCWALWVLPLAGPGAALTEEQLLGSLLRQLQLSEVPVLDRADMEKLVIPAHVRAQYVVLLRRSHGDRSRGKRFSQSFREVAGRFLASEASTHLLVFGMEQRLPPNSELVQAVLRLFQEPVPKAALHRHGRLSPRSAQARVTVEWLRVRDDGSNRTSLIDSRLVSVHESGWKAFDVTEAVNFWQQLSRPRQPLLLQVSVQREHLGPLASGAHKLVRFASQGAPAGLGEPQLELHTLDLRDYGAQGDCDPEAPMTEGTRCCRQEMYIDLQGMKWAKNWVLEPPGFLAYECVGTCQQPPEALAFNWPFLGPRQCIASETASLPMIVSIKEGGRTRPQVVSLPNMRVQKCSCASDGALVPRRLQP
The target in experiment [4] is Calmodulin-1 (Homo sapiens) (UniProt P0DP23). Put plainly: small molecules binding calmodulin-1 with EGTA – biochemical, small-molecule microarray, Cy5-labelled CALM1, profiling panel (AID 1111).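 Further: labelled calmodulin applied in Tris saline Tween buffer holding calcium plus EGTA and DTT.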 The settings on record: Cy5-CALM1 binding fluorescence, higher = more signal.
Experiment [5] shares this target. Put plainly: small molecules binding Ca-loaded calmodulin-1 – biochemical, small-molecule microarray, Cy5-labelled CALM1, plus calcium, artefact control for SMM control-protein annotation, profiling panel (AID 1112).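 Further: score merges spot fluorescence with signal to noise from triplicate slides.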 The settings on record: Cy5-CALM1 binding fluorescence, higher = more signal.
Experiment [6] in a line: probe aWnt5a binding to arrayed compounds – biochemical, biotinylated probe, 635/667 nm fluorescence, primary screen (AID 1113).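 Further: score merges 667 nm fluorescence intensity with signal-to-noise per printed feature.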 The settings on record: small-molecule microarray, higher = more signal.
Experiment [7] is described as follows: probe aShh binding to arrayed compounds – biochemical, biotinylated probe, 635/667 nm fluorescence, primary screen (AID 1114).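 Further: probe is biotin-labelled aShh protein from a stem cell growth factor screen; measures binding of labelled protein to compounds printed on the slide; score merges feature fluorescence at 667 nm with signal-to-noise.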 The conditions noted are these: small-molecule microarray, higher = more signal.
The nature of experiment [8]: probe aNog binding to arrayed compounds – biochemical, biotinylated probe, 635/667 nm fluorescence, primary screen (AID 1115).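 Further: probe is biotinylated aNog protein used at 0.15 µg/mL for 1 h at 4 C; z-score combines 667 nm fluorescence of each spot with its signal to noise.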 The conditions noted are these: small-molecule microarray, higher = more signal.
Experiment [9] deals with Torsin-1A-interacting protein 1 (Homo sapiens) (UniProt Q5JTV8). Put plainly: compound microarray binding of lysate hLAP1 – cell lysate, small-molecule microarray, COS7 lysate, 635/667 nm fluorescence, primary screen (AID 1116). The conditions noted are these: 635 nm fluorescence, higher = more signal.
Chain of Torsin-1A-interacting protein 1 (Homo sapiens) (Q5JTV8 whole entry, looked up): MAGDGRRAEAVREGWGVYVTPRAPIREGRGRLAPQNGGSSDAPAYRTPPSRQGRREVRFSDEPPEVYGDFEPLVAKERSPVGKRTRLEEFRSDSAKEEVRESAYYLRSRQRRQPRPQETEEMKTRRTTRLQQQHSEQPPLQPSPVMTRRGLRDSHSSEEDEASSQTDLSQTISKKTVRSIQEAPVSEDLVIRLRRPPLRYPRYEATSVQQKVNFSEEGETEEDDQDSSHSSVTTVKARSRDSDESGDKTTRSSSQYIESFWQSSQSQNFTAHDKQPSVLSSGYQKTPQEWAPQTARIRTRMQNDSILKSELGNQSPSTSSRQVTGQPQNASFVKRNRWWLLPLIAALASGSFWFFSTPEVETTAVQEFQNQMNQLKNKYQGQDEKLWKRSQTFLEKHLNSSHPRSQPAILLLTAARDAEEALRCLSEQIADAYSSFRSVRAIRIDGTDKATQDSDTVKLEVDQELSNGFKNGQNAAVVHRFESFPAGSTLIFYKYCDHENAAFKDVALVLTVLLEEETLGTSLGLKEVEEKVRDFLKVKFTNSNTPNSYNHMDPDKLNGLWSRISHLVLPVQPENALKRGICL
Experiment [10] has as its target Alpha-bungarotoxin (Bungarus multicinctus) (UniProt P60615). Put plainly: compounds binding labelled alpha-BTX control protein – biochemical, small-molecule microarray, Alexa647 label, 635/667 nm fluorescence, artefact control for SMM control protein annotation, profiling panel (AID 1117). The settings on record: alpha-BTX-A647 binding fluorescence, higher = more signal.

The target of a further experiment is Albumin (Bos taurus) (UniProt P02769). Put plainly: compounds binding labelled BSA control protein – biochemical, small-molecule microarray, Alexa647 label, 635/667 nm fluorescence, artefact control for SMM control protein annotation, profiling panel (AID 1118).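 Further: score merges 667 nm emission intensity and signal-to-noise per printed compound spot.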 The settings on record: BSA-A647 binding, fluorescence 635 nm, higher = more signal.
Chain of Albumin (Bos taurus) (P02769 whole entry, looked up): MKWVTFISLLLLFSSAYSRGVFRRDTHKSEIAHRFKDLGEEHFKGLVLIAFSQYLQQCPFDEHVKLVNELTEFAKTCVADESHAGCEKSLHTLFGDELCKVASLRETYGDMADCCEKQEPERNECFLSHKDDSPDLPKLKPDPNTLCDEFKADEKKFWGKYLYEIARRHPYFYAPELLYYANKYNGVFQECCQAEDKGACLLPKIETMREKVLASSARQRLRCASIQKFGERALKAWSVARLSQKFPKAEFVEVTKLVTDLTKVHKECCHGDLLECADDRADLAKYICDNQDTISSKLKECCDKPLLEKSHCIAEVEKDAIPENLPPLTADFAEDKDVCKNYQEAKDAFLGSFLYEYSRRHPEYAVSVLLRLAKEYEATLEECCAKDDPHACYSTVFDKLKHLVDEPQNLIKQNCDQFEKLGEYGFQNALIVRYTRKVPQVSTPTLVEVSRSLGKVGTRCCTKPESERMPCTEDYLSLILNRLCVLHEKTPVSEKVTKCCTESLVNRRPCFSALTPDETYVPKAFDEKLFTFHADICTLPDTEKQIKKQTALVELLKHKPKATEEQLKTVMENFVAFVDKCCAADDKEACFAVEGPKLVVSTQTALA
Experiment [11] in a line: probe aXIP binding to arrayed compounds – biochemical, NeuroSMM set, 635/667 nm fluorescence, primary screen (AID 1119).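 Further: probe is the protein aXip251-270 applied at 1 µg/mL to compound-printed slides; binding of probe to printed compounds measured as 667 nm fluorescence plus signal to noise.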 The settings on record: small-molecule microarray, higher = more signal, called active from +8 up or from −8 down.
Experiment [12] is described as follows: probe aNOTCH3 binding on compound microarray – biochemical, small-molecule microarray, 635/667 nm fluorescence, primary screen (AID 1120).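 Further: probe is a biotin-tagged antibody raised against NOTCH3 rather than NOTCH3 protein; score merges spot fluorescence near 667 nm with spot signal to noise.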 The settings on record: higher = more signal.
The nature of experiment [13]: probe aNOTCH2 binding on compound microarray – biochemical, small-molecule microarray, 635/667 nm fluorescence, primary screen (AID 1121).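 Further: score merges feature fluorescence read at 667 nm with its signal to noise.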 The conditions noted are these: higher = more signal.
Experiment [14] concerns the target Carbonic anhydrase 2 (Homo sapiens) (UniProt P00918). Put plainly: compounds binding carbonic anhydrase 2 – biochemical, small-molecule microarray, Alexa647-labelled CAII, profiling panel (AID 1122). The conditions noted are these: CAII-A647 binding fluorescence, higher = more signal.
A short description of experiment [15]: COS7 lysate on small-molecule microarray, probe aHis, 635 nm (AID 1123).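 Further: z-score combines 667nm fluorescence intensity with signal-to-noise per printed compound spot.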 The conditions noted are these: COS7 cell lysate, fluorescence, higher = more signal.
Experiment [16] is described as follows: probe aLAP1 signal on lysate-treated microarray – cell lysate, small-molecule microarray, COS7 lysate, primary screen (AID 1124).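 Further: lysate comes from COS7 cells expressing LAP1 and is applied at 0.3 µg/mL; score merges spot fluorescence near 667 nm with signal-to-noise over triplicate slides.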 The settings on record: probe aLAP1, fluorescence, higher = more signal.
The subject of the next experiment is Sam68 (KHDRBS1). Put plainly: compounds binding KHDRBS1 protein – biochemical, small-molecule microarray, 635 nm fluorescence, primary screen (AID 1125).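 Further: score merges 667 nm channel intensity with signal to noise over triplicate slides.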 The settings on record: higher = more signal.
For experiment [17], the system named is Chordin-like protein 2 (CHRDL2). Put plainly: compounds binding chordin-like 2 – biochemical, small-molecule microarray, 635 nm fluorescence, primary screen (AID 1126).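 Further: printed compound slides probed with Chrdl2 protein at 4 µg/mL for 1 h at 4 C; score merges 667 nm emission intensity with signal to noise over three replicate slides.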 The conditions noted are these: fluorescence 635 nm, higher = more signal.
The target of experiment [18] is Concanavalin-A (Canavalia ensiformis) (UniProt P02866). Put plainly: compounds binding concanavalin A lectin – biochemical, small-molecule microarray, Alexa647 label, 635 nm, artefact control for SMM control protein annotation, primary screen (AID 1127).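 Further: z combines 667 nm emission intensity with signal-to-noise across three replicate slides.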 The conditions noted are these: ConA-A647 binding fluorescence, higher = more signal.
Chain of Concanavalin-A (Canavalia ensiformis) (P02866 whole entry, looked up): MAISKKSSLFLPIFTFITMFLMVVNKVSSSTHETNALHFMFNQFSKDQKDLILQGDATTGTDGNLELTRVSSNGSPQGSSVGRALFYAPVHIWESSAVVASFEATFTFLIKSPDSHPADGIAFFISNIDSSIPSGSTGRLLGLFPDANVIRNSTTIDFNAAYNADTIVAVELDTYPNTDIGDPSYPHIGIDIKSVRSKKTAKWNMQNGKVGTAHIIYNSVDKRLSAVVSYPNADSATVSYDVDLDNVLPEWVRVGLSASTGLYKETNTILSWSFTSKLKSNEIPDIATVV

Chain of Alpha-bungarotoxin (Bungarus multicinctus) (P60615 whole entry, looked up): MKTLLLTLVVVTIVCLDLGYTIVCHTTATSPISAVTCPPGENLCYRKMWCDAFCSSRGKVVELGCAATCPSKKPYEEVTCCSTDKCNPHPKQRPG

Take `OCC1C=C(/C=C/c2ccccc2)CN1Cc1ccccc1Br` (stereo not given): the composite z-score in experiment [1] was -0.119; in experiment [3] it was 1.14; in experiment [4], 0.776; in experiment [5], -0.265; in experiment [6], 0.0375; in experiment [7] it was -0.0553. In addition, the composite z-score in experiment [8] was -0.266; in experiment [9] it was 0.289; in experiment [10] it was 1.12; in the experiment with Albumin (Bos taurus) it was 0.718; in [12] it was 0.0694; in experiment [13], -0.0877. Further, the composite z-score in experiment [14] was 0.287; in [15], 0.672; in experiment [16] it was -0.0831; in the experiment on Sam68 (KHDRBS1) it was 1.01; in experiment [17], 0.402; in experiment [18], 0.94. In experiment [2], the z-score was -1.92. In addition, the composite Z-score in experiment [11] was 0.466 (inactive).

For the compound `CC(C)[Si](C#C[Si](C(C)C)(C(C)C)C(C)C)(O[C@H](C)c1cn(Cc2ccccc2)nn1)C(C)C`, the composite z-score in experiment [1] is 1.2; in [3], 0.409; in experiment [4], 0.634; in [5] it was 0.142; in experiment [6] it was -0.0893; in experiment [7] it was -0.221. In addition, the composite z-score in experiment [8] is -0.33; in experiment [9] it was 0.182; in experiment [10], 0.717; with Albumin (Bos taurus) it was 0.551; in [12], 0.379; in experiment [13], -0.0956. The composite z-score in experiment [14] is 0.48; in [15] it was 0.664; in experiment [16] it was 0.177; in the experiment on Sam68 (KHDRBS1), 1.03; in experiment [17], 0.289; in [18], 0.598. The z-score in experiment [2] was 0.16. The composite Z-score in experiment [11] was -0.539 (inactive).

Take `O=C(O)[C@H](Cc1ccccc1)n1cc(-c2ccccc2)nn1`: the composite z-score in experiment [1] is 0.52; in [3] it was 0.506; in experiment [4] it was 0.14; in [5] it was -0.372; in [6], -0.152; in [7], -0.237. The composite z-score in [8] is 0.297; in experiment [9] it was 0.635; in [10], 0.327; in the experiment with Albumin (Bos taurus) it was 0.0644; in experiment [12] it was -0.0313; in experiment [13], -0.164. Further, the composite z-score in experiment [14] was 0.155; in experiment [15], -0.065; in [16], 0.277; in the experiment on Sam68 (KHDRBS1), 0.187; in [17] it was 0.238; in experiment [18] it was 0.362. Moreover, in [2], the z-score was 0.36. Also, the composite Z-score in experiment [11] is 0.52 (inactive).

As to `COCCOC(=O)N1C(=O)[C@@]2(c3ccccc31)[C@H](C(N)=O)[C@H]1C(=O)O[C@H](c3ccccc3)[C@H](c3ccccc3)N1[C@@H]2c1ccc(O)cc1`, the composite z-score in experiment [1] was 1.37; in experiment [3], 0.113; in experiment [4], 0.0186; in [5], -0.346; in [6], -0.199; in [7], -0.0769. The composite z-score in experiment [8] was -0.334; in [9] it was -0.602; in experiment [10], -0.364; in the experiment with Albumin (Bos taurus), 0.737; in [12], -0.162; in [13], -0.104. The composite z-score in [14] is 0.54; in experiment [15], 2.37; in [16], 0.325; in the experiment on Sam68 (KHDRBS1), 0.371; in experiment [17], -0.169; in [18], 0.237. This compound also showed a z-score in experiment [2] of -0.328. Moreover, the composite Z-score in [11] is 0.573 (inactive).

In the case of `CCOC(=O)C[C@H]1[C@H](OC(=O)c2ccc(-c3ccccc3)cc2)[C@@H](NC(=O)c2ccccc2)c2cc(OCCCO)ccc2N1C(=O)c1ccc2ccccc2n1`, the composite z-score in [1] was 1.29; in experiment [3], -0.196; in experiment [4] it was 1.2; in [5], 0.963; in [6], -0.0643; in experiment [7], -0.0011. In addition, the composite z-score in [8] was 0.176; in experiment [9] it was 0.629; in experiment [10] it was 0.552; with Albumin (Bos taurus), 0.828; in experiment [12], 0.0069; in experiment [13], -0.0811. Also, the composite z-score in experiment [14] was 0.287; in [15] it was 0.96; in [16], 0.547; in the experiment on Sam68 (KHDRBS1), 1.18; in experiment [17], -0.8; in [18], 0.627. The z-score in experiment [2] is -1.09. Also, the composite Z-score in experiment [11] is 0.21 (inactive).

For `Cc1c(NC(=O)/C(C#N)=C/c2cccc([N+](=O)[O-])c2)c(=O)n(-c2ccccc2)n1C`, the composite z-score in experiment [1] is 0.785; in [3], 0.285; in experiment [4], 0.619; in experiment [5], -0.249; in experiment [6] it was -0.0819; in [7], -0.0793. For the same compound, the composite z-score in experiment [8] is -0.346; in experiment [9], 0.38; in experiment [10], 0.0071; in the experiment with Albumin (Bos taurus), 0.48; in experiment [12], 0.0934; in experiment [13], 0.993. Also, the composite z-score in experiment [14] is 0.792; in experiment [15] it was 0.719; in experiment [16], 0.861; in the experiment with Sam68 (KHDRBS1), 0.928; in experiment [17], 0.393; in experiment [18], 0.456. In experiment [2], the z-score was -1.44. In experiment [11], the composite Z-score was -0.449 (inactive).
